# Test results from the supplement of paper PMC4022240.
# ± gives the standard deviation.
# T1: HaloTag-ATRX ADD domain (163-292)
# T1 chain: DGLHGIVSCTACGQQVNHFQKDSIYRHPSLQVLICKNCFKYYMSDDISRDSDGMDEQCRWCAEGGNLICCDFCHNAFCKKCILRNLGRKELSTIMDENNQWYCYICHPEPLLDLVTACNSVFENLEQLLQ
# Experiments:
# Test in all cases: peptide microarray binding signal (635 nm), min-max normalized on array (fraction of array maximum); higher = stronger binding
# Details in all cases: peptide region: Unmod H2A variant
# [1] = biological target: T1, HaloTag-ATRX ADD domain (163-292)
# How it was run: (§1)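 Two probe formats were used for 1 h at 4°C: biotin-labelled HaloTag reader fusions (10 nM to 1 μM) with streptavidin-Alexa Fluor 647, and rabbit histone antibodies (1:10,000 to 1:2,000) with anti-rabbit Alexa 647. Both were applied to nitrocellulose arrays of histone 13-mer peptide–cellulose conjugates printed in triplicate with a Cy3 tracer and blocked overnight at 4°C. Signal was read at 635 nm and misprints at 532 nm on an Axon GenePix 4000B. Binding signal is expressed as the triplicate-spot mean intensity, min-max scaled for each library.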
# [2] = biological target: HaloTag-ING2 PHD (mouse Ing2 200-280)
# How it was run: as §1
# [3] = biological target: anti-H3K4me3 antibody ab8580
# How it was run: as §1
# [4] = biological target: anti-H3K9me3 antibody ab8898
# How it was run: as §1
# [5] = binder concentration: 1:2,000 dilution
# [6] = binder concentration: 1:10,000 dilution
Binder,peptide microarray binding signal ([1]; binder concentration: 50 nM),peptide microarray binding signal ([1]; binder concentration: 500 nM),peptide microarray binding signal ([2]; binder concentration: 10 nM),peptide microarray binding signal ([2]; binder concentration: 100 nM),"peptide microarray binding signal [3, 5]","peptide microarray binding signal [3, 6]","peptide microarray binding signal [4, 5]","peptide microarray binding signal [4, 6]"
MAAVLEYLTAEIL [Unmod H2A variant M A A V L E Y L T A E I L],0.0107 ± 0.00027,0.00667 ± 0.00052,0.00173 ± 2.1e-05,0.000992 ± 2.8e-05,0.00829 ± 0.0044,0.00217 ± 3.9e-05,0.000529 ± 1.3e-05,0.00075 ± 1.6e-05
KGNYAERIGAGAP [Unmod H2A variant K G N Y A E R I G A G A P],0.0345 ± 0.0048,0.0994 ± 0.0054,0.0206 ± 0.00047,0.0279 ± 0.0038,0.00668 ± 0.0046,0.00953 ± 0.0009,0.005421 ± 1.8e-05,0.00611 ± 0.0016
ILELAGNASRDNK [Unmod H2A variant I L E L A G N A S R D N K],0.0191 ± 0.0013,0.04029 ± 0.00036,0.00734 ± 0.00031,0.0487 ± 0.0018,0.0164 ± 0.0026,0.00354 ± 0.00017,0.00523 ± 0.00098,0.00536 ± 0.0001
RAKAKTRSSRAGL [Unmod H2A variant R A K A K T R S S R A G L],0.0117 ± 0.00045,0.0611 ± 0.039,0.00531 ± 0.00038,0.0242 ± 0.0082,0.00328 ± 0.00034,0.00165 ± 3.2e-05,0.000966 ± 0.00011,0.0011 ± 1.1e-05
RAKAKSRSSRAGL [Unmod H2A variant R A K A K S R S S R A G L],0.00771 ± 0.00081,0.0133 ± 0.001,0.00615 ± 0.00015,0.0141 ± 0.0012,0.000868 ± 0.00013,0.0012 ± 1.2e-05,0.0004379 ± 4.2e-06,0.00098 ± 1.7e-05
GNAARDNKKTRII [Unmod H2A variant G N A A R D N K K T R I I],0.0155 ± 0.0014,0.0214 ± 0.0004,0.003223 ± 1.8e-05,0.0051 ± 0.00053,0.00162 ± 0.0002,0.000799 ± 8.3e-06,0.000362 ± 6.3e-06,0.000577 ± 6.2e-06
RAKSKSRSSRAGL [Unmod H2A variant R A K S K S R S S R A G L],0.0102 ± 0.0014,0.00576 ± 0.0015,0.00645 ± 0.0004,0.0116 ± 0.0028,0.000472 ± 4.5e-05,0.00165 ± 3.2e-05,0.0005588 ± 5.2e-06,0.00127 ± 2.5e-05
ILELAGNAARDNK [Unmod H2A variant I L E L A G N A A R D N K],0.048 ± 0.0046,0.0752 ± 0.011,0.0242 ± 0.0025,0.0721 ± 0.0091,0.0104 ± 0.0051,0.015 ± 0.0031,0.00921 ± 0.0019,0.0132 ± 0.0022
RSSRAGLQFPVGR [Unmod H2A variant R S S R A G L Q F P V G R],0.0275 ± 0.0053,0.0768 ± 0.0024,0.0177 ± 0.0021,0.0277 ± 0.0034,0.00311 ± 0.00055,0.00148 ± 3.8e-05,0.0008004 ± 6.8e-06,0.0011 ± 2.2e-05
YLTAEILELAGNA [Unmod H2A variant Y L T A E I L E L A G N A],0.0171 ± 0.0047,0.00443 ± 0.0022,0.00203 ± 0.00013,0.00149 ± 4.1e-05,0.000717 ± 0.00017,0.00126,0.000664 ± 3.6e-05,0.00196 ± 0.00018
GAGAPVYMAAVLE [Unmod H2A variant G A G A P V Y M A A V L E],0.0137 ± 0.00082,0.0173 ± 0.0023,0.0083 ± 0.0011,0.0205 ± 0.0014,0.00425 ± 0.00061,0.0016 ± 0.00012,0.000846 ± 4.3e-05,0.00144 ± 3.7e-05
AGLQFPVGRVHRL [Unmod H2A variant A G L Q F P V G R V H R L],0.0745 ± 0.019,0.0998 ± 0.058,0.0252 ± 0.0093,0.0507 ± 0.015,0.00176 ± 0.00047,0.00793 ± 0.00092,0.00307 ± 0.00038,0.00542 ± 0.00044
QGGKARAKAKSRS [Unmod H2A variant Q G G K A R A K A K S R S],0.0073 ± 0.00042,0.0168 ± 0.0004,0.002507 ± 1.4e-05,0.00758 ± 0.0021,0.00164 ± 0.00013,0.001027 ± 1e-05,0.000302 ± 3.1e-06,0.000404 ± 4.4e-06
GNASRDNKKTRII [Unmod H2A variant G N A S R D N K K T R I I],0.0142 ± 0.00075,0.00895 ± 0.0037,0.0031 ± 0.00011,0.00673 ± 0.00046,0.000396 ± 2.5e-05,0.0012 ± 4.3e-05,0.000272 ± 4.9e-06,0.00075 ± 7.9e-06
KGNYAERVGAGAP [Unmod H2A variant K G N Y A E R V G A G A P],0.0103 ± 0.00041,0.0165 ± 0.00062,0.0105 ± 0.0025,0.034 ± 0.0024,0.00546 ± 0.001,0.00171 ± 6.5e-05,0.00116 ± 9.3e-05,0.00075 ± 2.1e-05
QGGKARAKAKTRS [Unmod H2A variant Q G G K A R A K A K T R S],0.00784 ± 0.00021,0.0153 ± 0.0011,0.00298 ± 0.00012,0.00496 ± 0.00036,0.00125 ± 0.00024,0.000685 ± 7.2e-06,0.000408 ± 1.4e-05,0.000404 ± 4.4e-06
KGNYSERVGAGAP [Unmod H2A variant K G N Y S E R V G A G A P],0.019 ± 0.0052,0.0303 ± 0.012,0.00692 ± 0.0004,0.0104 ± 0.0025,0.00799 ± 0.00061,0.00223 ± 0.00022,0.00116 ± 9.9e-05,0.00115 ± 5.3e-05
GAGAPVYLAAVLE [Unmod H2A variant G A G A P V Y L A A V L E],0.0133 ± 0.00042,0.00505 ± 0.0014,0.0031 ± 0.00049,0.0137 ± 0.00099,0.000189 ± 8.9e-06,0.0016 ± 2.7e-05,0.000423 ± 1.1e-05,0.00104 ± 2.8e-05
LAAVLEYLTAEIL [Unmod H2A variant L A A V L E Y L T A E I L],0.0089 ± 0.00038,0.00462 ± 0.00017,0.00215 ± 4.5e-05,0.00184 ± 0.00015,0.00238 ± 0.0001,0.000913 ± 1.6e-05,0.0003775 ± 3.7e-06,0.00075 ± 7.9e-06
AGLQFPVGRIHRL [Unmod H2A variant A G L Q F P V G R I H R L],0.0361 ± 0.0039,0.0377 ± 0.0043,0.0334 ± 0.0037,0.0514 ± 0.0061,0.00361 ± 0.0021,0.00628 ± 0.00018,0.00281 ± 0.00024,0.00686 ± 0.00042
